# Inconclusive results are not listed. The source made the active and inactive calls. Rule for the calls: active = hit-call score of the fitted dose curve at least 0.9, where 1 is the maximum; inconclusive = response in the unintended direction; inactive = score below 0.9.
# Columns and labels:
# [1] = molecular target: Glucocorticoid receptor (Homo sapiens) (UniProt P04150); experiment: NVS_NR_hGR: NovaScreen (NVS) Nuclear Receptor Binding Assay for human Glucocorticoid Receptor (GR) (AID 2283363);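 for AC50: activity is loss of specific radioligand binding signal relative to DMSO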
# Procedure, shortened: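 Single-readout cell-free binding: radioligand plus extracted receptor, 16-hour dosing, filter radiodetection; 25 uM duplicate primary, concentration series secondary.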
# [2] = molecular target: human Adenosine Transporter (Adot), SLC29A1 (gene 2030) (UniProt Q99808); experiment: NVS_TR_hAdoT: NovaScreen (NVS) Transporter Assay for human Adenosine Transporter (Adot) (AID 2283368)
# Procedure, shortened: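 Binding displacement on U937 extracted protein, read 1 h post-dose by filtration and scintillation counting. Primary duplicate test at 25 uM, then singleton concentration series with 50 uM top; DMSO baseline.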
# [3] = molecular target: Peroxisome proliferator-activated receptor gamma (Homo sapiens) (UniProt P37231); experiment: NVS_NR_hPPARg: NovaScreen (NVS) Nuclear Receptor Binding Assay for human Peroxisome Proliferator-activated Receptor gamma (PPARg) (AID 2283370)
# Procedure, shortened: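 Fluorescence polarization readout of ligand binding to extracted human PPARg, measured at 2 h. Duplicate single-point screen at 25 uM, then concentration-series retesting; activity defined as signal loss versus DMSO.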
# [4] = tested on: guinea pig Dopamine Transporter (DAT), gene 100714898; experiment: NVS_TR_gDAT: NovaScreen (NVS) Transporter Assay for guinea pig Dopamine Transporter (DAT) (AID 2283369);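 note: active compounds lower bound radioligand signal relative to DMSO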
# Procedure, shortened: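 Radioligand displacement on membranes from guinea pig striatum, 2 h exposure, bound label counted by filtration and scintillation. Tested at 25 uM in duplicate, then actives in concentration series to 50 uM; DMSO as negative control.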
# [5] = molecular target: human Serotonin Transporter (SERT), SLC6A4 (gene 6532) (UniProt P31645); experiment: NVS_TR_hSERT: NovaScreen (NVS) Transporter Assay for human Serotonin Transporter (SERT) (AID 2283372)
# Procedure, shortened: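 Human platelet membrane preparation; displacement of radioligand from serotonin transporter measured after 1 h by filtration and scintillation counting. Single 25 uM duplicate screen, then concentration series for actives, with DMSO as negative baseline.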
# [6] = molecular target: guinea pig Sigma Receptor, Non-selective Binding, SIGMAR1 (gene 100135589) (UniProt Q60492); experiment: NVS_OR_gSIGMA_NonSelective: NovaScreen (NVS) Nuclear Receptor Binding Assay for guinea pig Sigma Receptor, Non-selective Binding (AID 2283367)
# Procedure, shortened: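 Test chemicals were screened in duplicate at 25 uM, then in concentration series if active, against radioligand binding to guinea pig brain membranes; filtration and scintillation counting at 1 h measured remaining bound ligand.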
# [7] = tested on: rat Norepinephrine Transporter (NET), gene 83511; experiment: NVS_TR_rNET: NovaScreen (NVS) Transporter Assay for rat Norepinephrine Transporter (NET) (AID 2283373)
# Procedure, shortened: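 Competitive radioligand displacement at the rat NET using forebrain membrane preparations, 1 h incubation, filter-based scintillation readout. Primary testing in duplicate at a single 25 uM concentration; confirmed actives retested across concentrations.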
# [8] = molecular target: Nuclear receptor subfamily 1 group I member 2 (Homo sapiens) (UniProt O75469); experiment: NVS_NR_hPXR: NovaScreen (NVS) Nuclear Receptor Binding Assay for human Pregnane X Receptor (PXR) (AID 2283365);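 note: a drop in FRET signal versus DMSO baseline means the compound binds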
# Procedure, shortened: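 Human PXR binding measured by TR-FRET in a cell-free format, 2 h exposure. Single-concentration duplicates at 25 uM preceded concentration-response retests of actives; endpoint fitted positively relative to DMSO, loss of signal indicating binding.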
# Sequence of Peroxisome proliferator-activated receptor gamma (Homo sapiens) (P37231 whole entry, looked up): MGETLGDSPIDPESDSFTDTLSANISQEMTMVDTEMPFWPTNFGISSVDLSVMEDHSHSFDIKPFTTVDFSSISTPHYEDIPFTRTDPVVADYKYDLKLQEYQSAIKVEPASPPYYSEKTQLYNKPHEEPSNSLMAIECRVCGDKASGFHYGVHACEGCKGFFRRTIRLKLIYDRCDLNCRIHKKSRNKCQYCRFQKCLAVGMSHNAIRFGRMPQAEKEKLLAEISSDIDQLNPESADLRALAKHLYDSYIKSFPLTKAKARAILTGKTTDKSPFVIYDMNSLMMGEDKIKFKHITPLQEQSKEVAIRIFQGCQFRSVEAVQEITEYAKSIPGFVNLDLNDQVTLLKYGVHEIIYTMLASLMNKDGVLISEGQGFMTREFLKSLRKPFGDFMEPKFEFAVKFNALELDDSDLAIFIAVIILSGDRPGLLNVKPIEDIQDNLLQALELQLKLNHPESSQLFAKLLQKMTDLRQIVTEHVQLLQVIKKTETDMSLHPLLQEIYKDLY
# Sequence of guinea pig Sigma Receptor, Non-selective Binding, SIGMAR1 (gene 100135589) (Q60492 whole entry, looked up): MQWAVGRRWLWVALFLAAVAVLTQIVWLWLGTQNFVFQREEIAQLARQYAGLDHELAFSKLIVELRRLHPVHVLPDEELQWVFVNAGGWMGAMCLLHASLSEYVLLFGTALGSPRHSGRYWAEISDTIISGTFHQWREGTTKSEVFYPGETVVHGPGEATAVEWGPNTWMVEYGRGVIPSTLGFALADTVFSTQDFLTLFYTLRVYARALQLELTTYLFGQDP
# Sequence of Glucocorticoid receptor (Homo sapiens) (P04150 whole entry, looked up): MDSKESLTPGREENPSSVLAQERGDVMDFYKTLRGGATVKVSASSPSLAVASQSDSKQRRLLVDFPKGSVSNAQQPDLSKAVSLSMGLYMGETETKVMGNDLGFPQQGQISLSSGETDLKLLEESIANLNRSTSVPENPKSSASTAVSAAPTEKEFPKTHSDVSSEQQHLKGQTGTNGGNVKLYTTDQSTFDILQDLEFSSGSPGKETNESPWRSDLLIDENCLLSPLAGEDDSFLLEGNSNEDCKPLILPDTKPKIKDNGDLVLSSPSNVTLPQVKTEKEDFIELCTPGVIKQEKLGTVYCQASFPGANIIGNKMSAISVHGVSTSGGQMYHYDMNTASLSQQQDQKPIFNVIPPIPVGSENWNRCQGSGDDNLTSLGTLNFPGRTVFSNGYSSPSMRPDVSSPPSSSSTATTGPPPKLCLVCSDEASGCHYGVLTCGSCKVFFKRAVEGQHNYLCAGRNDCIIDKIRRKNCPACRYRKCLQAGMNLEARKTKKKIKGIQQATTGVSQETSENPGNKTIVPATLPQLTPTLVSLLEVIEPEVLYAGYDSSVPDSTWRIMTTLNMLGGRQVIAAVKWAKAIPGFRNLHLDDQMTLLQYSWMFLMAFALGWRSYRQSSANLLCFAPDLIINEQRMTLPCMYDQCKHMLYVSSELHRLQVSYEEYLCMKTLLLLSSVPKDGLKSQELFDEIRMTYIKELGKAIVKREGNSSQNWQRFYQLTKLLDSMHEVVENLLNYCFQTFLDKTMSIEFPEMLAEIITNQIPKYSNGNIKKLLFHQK
# Sequence of human Adenosine Transporter (Adot), SLC29A1 (gene 2030) (Q99808 whole entry, looked up): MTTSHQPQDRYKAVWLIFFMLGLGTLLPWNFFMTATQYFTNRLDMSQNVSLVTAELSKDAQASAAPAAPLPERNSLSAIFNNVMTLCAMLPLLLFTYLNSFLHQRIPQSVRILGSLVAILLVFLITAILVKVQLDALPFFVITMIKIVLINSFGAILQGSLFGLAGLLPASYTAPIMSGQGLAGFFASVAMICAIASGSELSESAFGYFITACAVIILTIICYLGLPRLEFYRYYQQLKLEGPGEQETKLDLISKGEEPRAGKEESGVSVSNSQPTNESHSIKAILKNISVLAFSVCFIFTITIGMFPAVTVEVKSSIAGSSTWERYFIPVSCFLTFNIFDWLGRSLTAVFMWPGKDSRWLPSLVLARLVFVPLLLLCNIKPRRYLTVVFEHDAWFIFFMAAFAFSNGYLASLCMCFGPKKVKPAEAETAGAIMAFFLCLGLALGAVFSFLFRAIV
# Sequence of human Serotonin Transporter (SERT), SLC6A4 (gene 6532) (P31645 whole entry, looked up): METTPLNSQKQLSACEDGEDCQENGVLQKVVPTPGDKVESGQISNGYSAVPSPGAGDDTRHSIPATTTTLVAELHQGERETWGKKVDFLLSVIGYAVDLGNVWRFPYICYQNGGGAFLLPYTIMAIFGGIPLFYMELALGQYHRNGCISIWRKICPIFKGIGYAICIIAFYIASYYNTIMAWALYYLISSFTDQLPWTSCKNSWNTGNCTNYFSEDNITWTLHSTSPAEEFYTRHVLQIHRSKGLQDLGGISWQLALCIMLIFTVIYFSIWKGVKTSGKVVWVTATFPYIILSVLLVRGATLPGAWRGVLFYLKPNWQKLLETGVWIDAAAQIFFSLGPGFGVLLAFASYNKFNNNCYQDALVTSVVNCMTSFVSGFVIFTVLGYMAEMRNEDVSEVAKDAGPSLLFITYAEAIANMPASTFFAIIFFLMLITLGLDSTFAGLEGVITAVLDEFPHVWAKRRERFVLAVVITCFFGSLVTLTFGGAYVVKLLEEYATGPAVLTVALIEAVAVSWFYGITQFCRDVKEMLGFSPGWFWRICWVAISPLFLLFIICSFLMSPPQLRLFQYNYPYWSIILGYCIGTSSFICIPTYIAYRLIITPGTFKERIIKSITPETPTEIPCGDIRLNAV
# Sequence of Nuclear receptor subfamily 1 group I member 2 (Homo sapiens) (O75469 whole entry, looked up): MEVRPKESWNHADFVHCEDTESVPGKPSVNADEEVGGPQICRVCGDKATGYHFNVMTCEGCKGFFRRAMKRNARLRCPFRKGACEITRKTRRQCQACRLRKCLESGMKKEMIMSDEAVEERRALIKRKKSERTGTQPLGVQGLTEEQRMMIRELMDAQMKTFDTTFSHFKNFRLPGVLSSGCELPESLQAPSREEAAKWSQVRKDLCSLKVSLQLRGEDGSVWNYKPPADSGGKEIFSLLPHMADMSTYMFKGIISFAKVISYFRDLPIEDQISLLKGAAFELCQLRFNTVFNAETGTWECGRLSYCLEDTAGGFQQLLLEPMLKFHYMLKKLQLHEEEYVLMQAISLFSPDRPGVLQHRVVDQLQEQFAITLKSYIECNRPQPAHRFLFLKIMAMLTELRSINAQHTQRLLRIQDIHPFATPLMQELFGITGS
smiles,measurement,setting,value
CCCCCCCCn1sccc1=O,AC50,[1],7.16 µM (active)
same,AC50,[2],16.6 µM (active)
same,AC50,[3],0.693 µM (active)
O=[N+]([O-])c1ccc(Oc2ccc(Cl)cc2Cl)cc1,outcome,[1],inactive
same,outcome,[4],inactive
same,outcome,[5],inactive
O=C(N[C@H](c1ccccc1)[C@@H]1CN2CCC1CC2)c1c(Cl)ccc(C(F)(F)F)c1Cl,AC50,[6],22.3 µM (active)
same,AC50,[4],29.9 µM (active)
same,AC50,[5],1.52 µM (active)
same,AC50,[7],26.4 µM (active)
Nc1ccc(Oc2ccc(N)cc2)cc1,AC50,[4],2.99 µM (active)
same,outcome,[3],inactive
CN(C)c1ccc(C(=O)c2ccc(N(C)C)cc2)cc1,outcome,[8],inactive
same,AC50,[3],25 µM (active)
CCCCOC(=O)c1ccccc1C(=O)OCc1ccccc1,outcome,[6],inactive
same,outcome,[3],inactive
Cn1cc(-c2ccccc2)c(=O)c(-c2cccc(C(F)(F)F)c2)c1,outcome,[1],inactive
same,outcome,[3],inactive
same,outcome,[5],inactive
C=CCc1ccc2c(c1)OCO2,AC50,[6],11.6 µM (active)
CC(C)(C)OOC(=O)c1ccccc1,outcome,[8],inactive
same,outcome,[3],inactive
CS(=O)(=O)NC(=O)c1cc(Oc2ccc(C(F)(F)F)cc2Cl)ccc1[N+](=O)[O-],outcome,[3],inactive
O=[N+]([O-])C(Br)(CO)CO,AC50,[2],25 µM (active)
same,outcome,[3],inactive
CCCCCOC(=O)c1ccccc1C(=O)OCCCCC,outcome,[1],inactive
same,outcome,[4],inactive
[Cl-].[Cl-].[Hg+2],AC50,[1],8.46 µM (active)
same,AC50,[2],5.1 µM (active)
same,AC50,[4],44.2 µM (active)
Nc1ccc(Cl)cc1N,outcome,[3],inactive
CCOC(=O)[C@]1(c2ccccc2)Oc2ccccc2[C@@H]1N,AC50,[1],25 µM (active)
same,AC50,[6],0.0612 µM (active)
same,AC50,[4],5.45 µM (active)
same,outcome,[3],inactive
same,AC50,[5],2.56 µM (active)
same,AC50,[7],5.35 µM (active)

# Reference: PubChem BioAssay (EPA / NIEHS)
